Assay outcomes from PubChem.
GLP1R cytotox: cytotoxic in the GLP-1 receptor inverse agonist counter-screen. Potency, µM (top dose mostly 38.3 µM), for the others: top-dose activity change, negative = inhibition, hits mostly inhibitors. HEK293 cAMP-luciferase reporter cells, luminescence, 24 h. 410,000 tested, 0.13% active;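 also: loss of luciferase light is scored as toxicity; % is scaled to controls: 0 for no effect and ±100 for the full control effect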
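Seeding density was 200 cells/uL; after overnight-length (12 h) culture, 23 nL compounds went on for 24 h at 37 °C. Readout used a luciferase detection reagent, luminescence taken after 12 min at room temperature.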
GLP-1R inv ag: GLP-1 receptor (human) inverse agonism; P43220; HEK293 GLP-1R CRE-luciferase, luminescence, 24 h; GLP-1R form is constitutively active; Potency, µM (titrated, usually from 38.3 µM), without a hit: at the highest dose activity change, negative = inhibition, hits mostly inhibitors; 410,000 tested, 1.6% active; AID 624417; also: % is scaled to controls: 0 for no effect and ±100 for the full control effect; nearly all actives have a fitted effect of over 55% in size
Target sequence (P43220 whole entry, looked up): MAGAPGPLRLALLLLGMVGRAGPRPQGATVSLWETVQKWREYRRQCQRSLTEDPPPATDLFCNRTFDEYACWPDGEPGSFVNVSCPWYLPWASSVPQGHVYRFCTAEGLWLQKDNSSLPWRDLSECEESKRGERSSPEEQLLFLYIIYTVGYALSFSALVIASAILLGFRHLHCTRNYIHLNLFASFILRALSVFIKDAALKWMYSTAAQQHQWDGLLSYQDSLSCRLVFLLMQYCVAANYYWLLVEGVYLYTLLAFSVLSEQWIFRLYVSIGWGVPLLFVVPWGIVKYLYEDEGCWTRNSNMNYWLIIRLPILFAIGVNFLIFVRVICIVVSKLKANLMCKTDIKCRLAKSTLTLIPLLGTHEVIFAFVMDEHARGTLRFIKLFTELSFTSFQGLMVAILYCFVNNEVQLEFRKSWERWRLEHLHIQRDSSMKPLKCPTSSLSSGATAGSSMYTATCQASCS
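GLP-1R inverse agonism mode: basal reporter luminescence in engineered HEK293 cells measured after one day of compound exposure at 37 deg C, with a 12 min room-temperature detection step.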
Gal4-VP16 FLuc: counter-screen for ROR gamma inhibitors: Gal4-VP16 reporter. Drosophila S2 Gal4-VP16 UAS-luciferase, luminescence, 20 h. Potency, µM (doses to about 53.6 µM), inactives show at the top dose activity, negative = inhibition, usual class: inhibitors. 310,000 tested, 3.5% active;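 also: Gal4-VP16 expression switched on by copper sulfate through the metallothionein promoter; % is scaled to controls: 0 for no effect and ±100 for the full control effect; nearly all actives have a fitted effect of over 50% in size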
RORgamma inh: ROR gamma (mouse) transcription inhibition; P51450; Drosophila S2 Gal4-RORgamma UAS-luciferase reporter, 20 h; Potency, µM (series often up to 53.6 µM), inactives show top-dose activity change, negative = inhibition, hits mostly inhibitors; 310,000 tested, 5.4% active; AID 2551; also: % is scaled to controls: 0 for no effect and ±100 for the full control effect; nearly all actives have a fitted effect of over 60% in size
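A Gal4/UAS one-hybrid system in insect cells: metallothionein-promoter Gal4–ROR gamma fusion plus Photinus luciferase reporter. Copper sulfate 700 uM final, 20 hr ambient incubation, luminescent detection after 10 min with reagent.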
GLP1R ag: activates the human GLP-1 receptor; HEK293 GLP-1R CRE-luciferase, luminescence, 4-6 h; cells express a hypersensitive GLP-1R form; Potency, µM (titrated, usually from 45.6 µM), inactives show at the highest dose activation, hits mostly activators; 380,000 tested, 0.007% active; AID 624172; also: % of control where 0% means no effect
The depositor's hits bear a star; ? = inconclusive; / = no result shown; [ ] = another dose, or the depositor's remark. A selection: hits, their analogues and other compounds. The true share with any hit is near 5.9%. Calls follow the shape of the dose curve; as a rule, active = well fitted curve in the direction sought with a large enough effect; inconclusive = small, poorly fitted or top-dose-only effect, or another doubt; inactive = no such curve, though single readings can be large; an effect the other way counts as inactive or inconclusive. Potency is read from the fitted curve at half-maximal effect.

SMILES | GLP1R cytotox | GLP-1R inv ag | Gal4-VP16 FLuc | RORgamma inh | GLP1R ag
O=C1[C@H]2[C@H]3[C@H](O)[C@H](O)C/C(=N/OCc4ccccc4)[C@@H]3CC[C@@H]2C(=O)N1C[C@@H]1CCCO1 | / | / | -2%[10 µM] | -4%[10 µM] | /
O=C(Cc1ccc(S(=O)(=O)N2CCCCC2)cc1)NCc1ccc(Cl)cc1 | -3% | 7.1µM* | / | / | 22%
Cc1ccc(-n2c(-c3ccncc3)n[nH]c2=S)cc1C | -13% | -2% | 4% | 26% | -1%
O=C(Nc1ccc2nc(SCCOc3ccccc3)sc2c1)c1ccc2c(c1)OCO2 | -6% | -15% | / | / | /
Cc1cc(C)cc(OCCOCCn2c(-c3ccc(Cl)cc3)nc3ccccc3c2=O)c1 | -5% | 0% | / | / | /
O=C(Oc1cccc2cccnc12)c1cccc([N+](=O)[O-])c1 | ? | ? | 3.2µM* | 3.5µM* | 0%
Cc1ccc(/C=N/NC(=O)CCn2nc(C)cc2C)c(C)c1 | -7% | ? | 3% | -24% | 12%
Clc1ncnc2scc(-c3ccc(Br)cc3)c12 | -7% | ? | ? | 11µM* | 13%
COc1cccc(NC(=S)N(Cc2ccco2)C(C)c2ccco2)c1 (configuration not stated) | 3% | ? | 18µM* | ? | 7%
Cc1cnc(NC(=O)C2CCC(C(C)(C)C)CC2)s1 (configuration not stated) | 1% | 9% | ? | ? | 12%
COc1ccc(OCC(=O)Sc2ccc(C)cc2)cc1 | -17% | ? | 1% | 3.2µM* | -3%
Cc1cc(NCc2ccccc2)n2ncc(-c3ccccc3)c2n1 | 1% | ? | -4% | -27% | 22%
COc1ccc(OCC(=O)NNc2c3ccccc3nc3ccccc23)cc1 | ? | ? | 7.1µM* | 0.35µM* | 1%
CCC1CN(C(=O)Nc2cc(C)ccc2OC)c2cc(Cl)ccc2O1 (configuration not stated) | 22% | ? | / | / | /
Cc1[nH]n(-c2ccccc2)c(=O)c1C=Nc1ccc(S(=O)(=O)N(C)C)cc1 | -13% | 5% | -5% | 7% | 0%
CCOc1ccc(C(=O)NC(=S)Nc2ncccc2C)cc1[N+](=O)[O-] | ? | ? | 0% | -1% | ?
COc1ccc(CNC(=O)c2ccc3c(c2)N(C)C(=O)C2CCCCN32)cc1OC (configuration not stated) | -3% | 16% | / | / | /
Cc1ccc(Nc2nnc(SCC(=O)Nc3ncc(S(=O)(=O)c4ccc([N+](=O)[O-])cc4)s3)s2)cc1 | 1% | 6% | -71% | 27%[10 µM] | -7%
Cc1cc(C(=O)OC(C)C(=O)Nc2nc(-c3ccccc3)cs2)c(C)o1 (configuration not stated) | 1% | 10µM* | -5% | 34% | 1%
